The panel holds about 83,000 compounds, 20% with a hit somewhere; the sample as a whole holds those more often.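 Growth was measured after 48 h exposure to one concentration of compound in 96-well plates. Values under 10 count as active.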 The source made the active and inactive calls.

The experiment deals with HL-60(TB) leukemia. Put plainly: NCI-60 one-dose screen, 48 h (100 = growth as untreated, 0 = no growth, -100 = all killed). The following applies: 10 µM unless noted.
With `N#Cc1c(-c2cccs2)cc(-c2cnccn2)nc1SCC(=O)N/N=C/c1ccncc1`, the growth was 118% (inactive).
In the case of `Cc1ccc(-c2nn(-c3ccccc3)cc2/C=C/C(=O)c2ccc(NC(=O)CCCCCCC(=O)NO)cc2)cc1`, the growth was 109% (inactive).
As for `CN(C)CCCNc1c2ccc(Cl)cc2nc2c1oc1ccccc12`, the figure is -1.28% (active); as for `COc1ccc(C2c3[nH]c4ccc(Cl)cc4c3CCN2c2oc(CO)nc2C#N)cc1` (stereo not given), 29.4% (inactive); as for `N#Cc1c(-c2cccs2)cc(-c2cnccn2)nc1SCC(=O)N/N=C/c1ccccc1`, 110% (inactive).
In the case of `COc1ccc(NS(=O)(=O)c2ccc(-c3cnc(C4CC4)o3)cc2)cc1Cl`, the growth is 3.27% (active).
As for `C[C@@H]1C[C@H]2C(=O)OCC(NC(=O)[C@H](Cc3cc(F)cc(F)c3)NC(=O)Nc3ccc(Cl)cc3F)C(=O)N3CCC[C@H]3C(=O)N3CCCC[C@H]3C(=O)N[C@@H](C)C(=O)N2C1` (stereo not given in full), the figure is 6.2% (active); as for `COc1ccc(N2CCN(C3=C(Cl)C(=O)c4ncccc4C3=O)CC2)cc1`, -4.99% (active).
With `C#Cc1nc(/C=C/C(=O)c2nccn2C)cs1`, the growth was -40.3% (active).
As for `COC1=C(c2ccccc2)C(=O)C(OC)=C(c2ccccc2)C1=O`, the figure is 5.79% (active); as for `COc1cc(/C=C2/C(=O)Nc3ccc(Cl)cc32)ccc1OCc1ccc(Cl)cc1`, 102% (inactive); as for `COc1ccc(NC(=O)CSc2nnc(-c3ccc4nc(-c5ccccc5)[nH]c4c3)o2)cc1`, 101% (inactive).
As for `CCc1cccc2c3c(sc12)C(c1ccc(OC)cc1)C(C#N)=C(/N=C/c1ccc(Cl)cc1)O3` (stereo not given), the figure is 2.87% (active); as for `O=C1[C@@H]2Cc3c([nH]c4ccccc34)[C@H](c3c(Cl)cccc3Cl)N2C(=O)CN1C1CCN(CC2CCCCC2)CC1`, -25.1% (active).
On to `Cc1ccccc1N1CCN(C2=C(Cl)C(=O)c3ncccc3C2=O)CC1`, for which the growth was 4.21% (active).
In the case of `C=C(C)[C@@H]1CC[C@]2(COP(=O)(OCC)OCC)CC[C@]3(C)[C@H](CC[C@@H]4[C@@]5(C)CCCNC(C)(C)[C@@H]5CC[C@]43C)[C@@H]12`, the growth is -56.4% (active).
As for `C=C1C(=O)O[C@@H]2C[C@@H](C)/C=C\C(=O)[C@](C)(OC(C)=O)C[C@H](OC(=O)/C(C)=C\C)[C@@H]12`, the figure is -3.8% (active); as for `COc1ccc(-c2cc(-c3cccc4ccccc34)n3c(n2)nc2ccccc23)cc1`, -0.785% (active).
`Cc1ccc2c(c1)C13C(=C2Br)CCCN1C(=O)c1ccccc13` (stereo not given): the growth is 68.2% (inactive).
As for `CN(c1ccc(Br)cc1)S(=O)(=O)c1ccc(-c2cnc(C3CC3)o2)cc1`, the figure is -25.1% (active).
As for `Cc1cc(F)cc(NS(=O)(=O)c2ccc(-c3cnc(C4CC4)o3)cc2)c1`, the growth was 1.67% (active).
Regarding `COc1cccc2cc(-c3cc4ccccc4[nH]3)/c(=N\NC(=O)c3ccc(Cl)cc3)oc12`, the growth was -11.8% (active).
As for `C/C(=C(/C)C1CC1CCN(C(=O)c1ccccn1)S(=O)(=O)c1ccc(C)cc1)C1CCCCC1` (stereo not given), the figure is 97.4% (inactive).
In the case of `COC[C@]12CCC(C)(C)C[C@H]1C1=CC[C@@H]3[C@@]4(C)CCCNC(C)(C)[C@@H]4CC[C@@]3(C)[C@]1(C)CC2`, the growth was -65.3% (active).
As for `COc1cc2oc(-c3cccc(NC(=O)c4cc(N)ccc4Cl)c3)cc(=O)c2c(OC)c1OC`, the figure is 99.7% (inactive).
As for `COc1ccc(N)cc1C(=O)Nc1cccc(-c2cc(=O)c3c(OC)c(OC)c(OC)cc3o2)c1`, the figure is 58.1% (inactive); as for `COCCOc1ccc2ncc(C#Cc3cncc(C(=O)Nc4ccc(CN5CCN(C)CC5)c(C(F)(F)F)c4)c3)n2n1`, 16.7% (inactive); as for `NC(N)=Nc1ccc(Oc2cccc(NC(N)=Nc3ccc(Br)cc3)c2)cn1`, 64.8% (inactive).
With `C=C(C)[C@@H]1CC[C@]2(C(=O)NCCCN(CCC#N)CCC#N)CC[C@]3(C)[C@H](CC[C@@H]4[C@@]5(C)CCC(=O)C(C)(C)[C@@H]5CC[C@]43C)[C@@H]12`, the growth is 96.3% (inactive).
As for `CC1(C)CC[C@]2(C(=O)N3CCOCC3)CC[C@]3(C)C(=CC[C@@H]4[C@@]5(C)C/C(=C/c6ccccn6)C(=O)C(C)(C)[C@@H]5CC[C@]43C)[C@@H]2C1`, the figure is 6.91% (active).
As for `O=C(CCCCCCNC(=O)C(O)(O)C(F)(F)F)Nc1nc2ccccc2s1`, the figure is 11.3% (inactive).
As for `CN1CCN(c2ccc(Nc3nc(NCCNC(=O)c4ccccc4)c4sccc4n3)cc2)CC1`, the figure is 22.2% (inactive); as for `O=C(CCCCCC/C=C\c1csc(Br)n1)NO`, 78.5% (inactive).
Take `C#Cc1nc(C2=C(C)C(OC(C)=O)/C(=N/OC(C)=O)C2)cs1` (stereo not given): the growth was -43.9% (active).
As for `CCCCCCNC(=O)Oc1ccc(/C(=C(/C)c2ccccc2)c2ccc(OCCN(C)C)cc2)cc1`, the figure is 23.2% (inactive); as for `CCc1cc(OC(=O)N2CCC(N3CCCCC3)CC2)ccc1Nc1cc(-c2ccc(-n3cccn3)cc2)[nH]n1`, 62.5% (inactive).
As for `O=C1/C(=C/C2=Cc3ccccc3OC2)SC(=S)N1c1ccc(F)cc1`, the figure is 95.2% (inactive); as for `O=S(=O)(Nc1cccc2ccccc12)c1ccc(-c2cnc(C3CC3)o2)cc1`, -16.2% (active); as for `C#C[C@]1(O)CC[C@H]2[C@@H]3CC=C4c5sc(-c6cccc(O)c6)nc5CC[C@]4(C)[C@H]3CC[C@@]21C`, -30.7% (active).
Regarding `Cc1csc(/N=C(N)/N=C(\N)c2cccs2)n1`, the growth was 111% (inactive).

These data come from PubChem BioAssay (NCI).
